# Source: PubChem BioAssay (National Center for Advancing Translational Sciences (NCATS))
# mTORC1 inh = Acumen qHTS Assay for Inhibitors of the mTORC1 Signaling Pathway in MEF (Tsc2-/-, p53-/-) Cells: Sytravon | Tsc2-/- p53-/- MEF, phospho-rpS6 immunofluorescence/PI, 24 h | actives 0.78% (n = 44,000) | Potency, µM (top dose mostly 38.3 µM), usual class: inhibitors | AID 493208, 2011; further: nearly all actives have a fitted effect of over 50% in size
#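 Read-out: phospho-S6 Alexa-488 intensity over PI intensity per well, scored as % active cells using thresholds from rapamycin (7.5 nM) and DMSO controls. Tsc2-/-, p53-/- MEFs exposed to compound for 24 h; PI cell count recorded as viability.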
# p53null 32C kill = qHTS Screen for Compounds that Selectively Target Cancer Cells with p53 Mutations: Cytotoxicity of p53 Null Cells at the Permissive Temperature. H1299-neo p53 null cells, ATP luminescence, 24 h, 32C. AID 903, 2007. Potency, µM (titrated, usually from 46.1 µM), actives largely listed as cytotoxic. actives 0.62% (n = 55,000); further: nearly all actives have a fitted effect of over 55% in size
#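 Cells lacking p53 (H1299-neo) are plated at 600 per well and allowed to settle overnight at 37C. Test compounds (up to 46 uM) are added and held 24 hours at 32C, then ATP is quantified by luminescence.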
# PMP22 txn = Cell-based coincidence reporter assay to measure PMP22 gene transcription in S16 Pmp22-F2sN cells - Primary screen; S16 Pmp22-F2sN Schwann cells, FLuc/NLuc coincidence luminescence, 24 h; Potency, µM (highest dose often 57.5 µM), actives largely listed as inhibitors; actives 2% (n = 43,000); AID 1508649, 2021; active means clear falling dose curves in both reporters; inconclusive means both reporters move, but less clearly or upward; inactive means either reporter flat; the % is the NLuc reporter signal
#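 Rat S16 Pmp22-F2sN cells, 500-1,000/well in phenol red-free DMEM + 10% FBS, compound-treated 24 h (37C, 5% CO2). Luminescence: FLuc read, Stop&Glo added, NLuc read.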
# S16 viability = Cell viability qHTS assay in S16 Pmp22-F2sN cells. Potency, µM (highest dose often 57.5 µM), actives largely listed as cytotoxic. S16 Pmp22-F2sN Schwann cells viability, CellTiter-Glo, 24 h. actives 0.48% (n = 43,000). AID 1508642, 2021; further: nearly all actives have a fitted effect of over 65% in size
#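 S16 Pmp22-F2sN Schwann cells (500-1,000/well) in phenol-red-free DMEM with 10% FBS received 23 nL compound by pin tool for 24 h at 37 °C. Viability was then read as CellTiter-Glo luminescence after 15 min at room temperature.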
# p53null 39C tox = qHTS Screen for Compounds that Selectively Target Cancer Cells with p53 Mutations: Cytotoxicity of p53 Null Cells at the Nonpermissive Temperature; H1299 p53-null (neo) cells, 39C, ATPlite viability, 24 h; Potency, µM (titrated, usually from 46.1 µM), hits mostly cytotoxic; actives 0.97% (n = 55,000); further: nearly all actives have a fitted effect of over 50% in size
#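 Cells seeded at 600/well, 37C overnight. Compound added (up to 46 uM), plates shifted to 39C for 24 hr. ATPlite added, luminescence read after 20 min at room temperature.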
# NLuc sat counter = Biochemical NLuc saturation counterscreen for small molecule modulators of PMP22 gene expression - Nano-Glo assay; shares compounds with PMP22 txn; Secreted NLuc enzyme (filtered S16 cell medium), Nano-Glo luminescence; actives 4% (n = 690); Potency, µM (top dose mostly 57.5 µM), usual class: inhibitors
# NLuc Km counter = Biochemical coelenterazine-based NLuc counterscreen for small molecule modulators of PMP22 gene expression - Km assay. actives 5% (n = 690). shares compounds with PMP22 txn. Potency, µM (highest dose often 57.5 µM), usual class: inhibitors. AID 1508639, 2021. secreted NLuc enzyme, coelenterazine luminescence, Km conditions
# FLuc ctr PMP22 = Biochemical FLuc counterscreen for small molecule modulators of PMP22 gene expression | shares compounds with PMP22 txn | Potency, µM (highest dose often 57.5 µM), most hits filed as inhibitors | AID 1508640, 2021 | 690 tested, under 10 active | purified P. pyralis FLuc, luminescence, 10 min
# Target sequence (P08659 whole entry, looked up): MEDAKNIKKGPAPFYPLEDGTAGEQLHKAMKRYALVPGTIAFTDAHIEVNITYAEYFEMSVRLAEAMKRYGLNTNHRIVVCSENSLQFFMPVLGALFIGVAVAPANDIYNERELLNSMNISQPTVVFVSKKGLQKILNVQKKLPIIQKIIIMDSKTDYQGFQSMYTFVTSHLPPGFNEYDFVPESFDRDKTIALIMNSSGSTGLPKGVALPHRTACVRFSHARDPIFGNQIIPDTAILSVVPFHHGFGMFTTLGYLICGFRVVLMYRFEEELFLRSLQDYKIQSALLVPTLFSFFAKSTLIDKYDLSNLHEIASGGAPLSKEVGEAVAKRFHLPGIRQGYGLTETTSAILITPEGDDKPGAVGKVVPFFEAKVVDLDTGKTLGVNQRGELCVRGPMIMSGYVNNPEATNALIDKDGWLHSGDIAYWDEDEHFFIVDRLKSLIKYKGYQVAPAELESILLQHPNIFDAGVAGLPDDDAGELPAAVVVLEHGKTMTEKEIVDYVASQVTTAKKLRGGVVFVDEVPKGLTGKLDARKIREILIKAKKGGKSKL
# S16 viab conf = Cell viability qHTS assay in S16 Pmp22-F2sN cells - Confirmatory screen | shares compounds with PMP22 txn | S16 Schwann cells viability, CellTiter-Glo ATP luminescence, 24 h | Potency, µM (titrated, usually from 57.5 µM), hits mostly cytotoxic | actives 7% (n = 690)
# PMP22 txn conf = Cell-based coincidence reporter assay to measure PMP22 gene transcription in S16 Pmp22-F2sN cells - Confirmatory screen; shares compounds with PMP22 txn; S16 Schwann cells Pmp22-F2sN, dual luciferase, 24 h; Potency, µM (top dose mostly 57.5 µM), usual class: inhibitors; actives 22% (n = 690); active means clear falling dose curves in both reporters; inconclusive means both reporters move, but less clearly or upward; inactive means either reporter flat; the % is the FLuc reporter signal
# Numbers stand for hits; - = inactive; ? = inconclusive; . = no result given. An excerpt weighted towards active compounds, which were near 3.2% of everything screened. Unless noted, the call rests on the fitted dose curve; in most records, active means well fitted curve in the direction sought with a large enough effect; inconclusive means small, poorly fitted or top-dose-only effect, or another doubt; inactive means no such curve, though single readings can be large; an effect the other way counts as inactive or inconclusive.
SMILES,mTORC1 inh,p53null 32C kill,PMP22 txn,S16 viability,p53null 39C tox,NLuc sat counter,NLuc Km counter,FLuc ctr PMP22,S16 viab conf,PMP22 txn conf
Cc1cccc(NC(=O)Cn2c(=O)oc3cc(S(=O)(=O)NCc4ccccc4)ccc32)c1,-,?,11µM,-,-,-,-,-,-,-
COC(=O)c1cc2oc(C)cc2n1Cc1ccc(Br)cc1F,-,-,?,-,-,.,.,.,.,.
CCN1CCN(c2nc3c(S(=O)(=O)c4ccc(C)cc4)nnn3c3ccsc23)CC1,-,-,17µM,-,-,-,-,-,-,-
CCOc1ccccc1N1CC(c2nc3ccccc3n2CCCOc2ccccc2OC)CC1=O (stereo not given),-,-,-,-,-,.,.,.,.,.
Cc1cc(C)cc(NC(=O)Cn2c(=O)oc3cc(S(=O)(=O)N4CCCC4)ccc32)c1,-,-,-,-,-,.,.,.,.,.
Cc1cc(C)c(NC(=O)Cn2c(=O)oc3cc(S(=O)(=O)N4CCCCCC4)ccc32)c(C)c1,-,-,?,-,-,-,-,-,-,?
O=C(Nc1ccccc1)N(Cc1c[nH]c2ccccc12)C1CCCCCC1,-,-,?,?,-,.,.,.,.,.
Cc1ccc(OCCn2c(=O)cnc3ccccc32)cc1,.,-,.,.,-,.,.,.,.,.
O=C(NCCC1=CCCCC1)c1ccc2c(c1)N(Cc1ccccc1)C(=O)c1ccccc1S2=O (stereo not given),-,-,13µM,-,-,-,-,-,-,-
COc1ccc(NC(=O)Cn2c(=O)n(-c3cccc(C)c3)c(=O)c3c2c2cc(C)ccc2n3C)cc1Cl,-,-,15µM,-,-,-,-,-,-,?
CCOc1ccc(N2CC(c3nc4ccccc4n3CCC3CCCCC3)CC2=O)cc1 (stereo not given),-,-,?,-,-,.,.,.,.,.
Cc1cc(NC(=O)Cn2c(=O)oc3cc(S(=O)(=O)N4CCCC4)ccc32)ccc1Br,-,-,?,-,-,.,.,.,.,.
COc1ccc(NC(=O)COC(=O)C2CCCCC2)c([N+](=O)[O-])c1,.,-,.,.,-,.,.,.,.,.
CCN(Cc1ccccc1)C(=O)Cn1c(=O)n(-c2ccccc2)c(=O)c2c1c1cc(C)ccc1n2C,-,-,18µM,?,?,-,-,-,-,?
CC(=O)Nc1ccc2nc(-c3cc(C)ccc3C)[nH]c2c1,-,-,-,?,-,.,.,.,.,.
O=C(Cn1c(=O)n(Cc2ccccc2)c(=O)c2sc3ccccc3c21)Nc1ccc(F)cc1,-,-,14.2µM,?,?,-,-,-,?,?
